In PubChem BioAssay AID492998 (Southern Research Specialized Biocontainment Screening …, 2010) one finds outcome data, which are given here for 35 molecules.

Out of some 2,300 compounds screened, about 550 (24%) were called active. The rule behind the calls is not given here. These entries were drawn from the full list. Measured potencies and affinities stand elsewhere.

This assay is described as follows: Vero E6 cell cytotoxicity, dose response, cytotoxicity control for non-replicating M. tuberculosis project, secondary assay (AID 492998). The following applies: series mostly up to 20 µM.
For the molecule `CC1(C)CC(=O)C(C2NCCc3ccccc32)=C(O)C1` (stereo not given), the result was inactive.

Consider `CCCOc1ccc(N2CC(C(=O)Nc3ccccn3)CC2=O)cc1` (stereo not given), for which the molecule was classed as inactive.

`COc1ccc(/C=N/NC(=O)C(=O)NCc2cccnc2)cc1OC`: the outcome was inactive.

Turning to `COc1cc(OC)c2c(OC)cccc2n1`, the molecule was called inactive.

In the case of `CC(C)(C)Sc1ccc2nc3c(n2c1)CCCC3`, the molecule was classed as inactive.

On to `CC(/C=C/c1ccc2c(c1)OCO2)=N/NC(=O)C1COc2ccccc2O1` (stereo not given), for which the outcome was inactive.

With `CCOC(=O)Cn1nc(/C=C/c2ccccc2)ccc1=O`, the call was inactive.

As for `CCOc1cccc2cc(C(=O)NC(C)c3ccccc3)c(=N)oc12` (stereo not given), the molecule was called inactive.

On to `O=C(N/N=C/c1ccc(O)cc1)c1cccc(C(F)(F)F)c1`, for which the molecule was classed as inactive.

On to `O=C(Nc1nnc(C2=COCCO2)o1)c1cccc(C(F)(F)F)c1`, for which the molecule was called inactive.

For `Nc1ccccc1Nc1ccccc1`, the molecule was classed as inactive.

Consider `CCCCCCOC(=O)C(C#N)c1nc2ccccc2nc1N1CCN(CC)CC1` (stereo not given), for which the result was inactive.

Regarding `CCCn1c(O)c(N=NC(=O)c2ccco2)c2ccccc21`, the molecule was classed as inactive.

In the case of `CCc1ccc(N2C(=O)CC(N3CCC(C(=O)OC)CC3)C2=O)cc1` (stereo not given), the molecule was classed as inactive.

Regarding `O=C(NCCc1c[nH]c2ccccc12)c1cc2ccccc2oc1=O`, the molecule was called inactive.

Take `O=C(CNC(=O)c1ccccc1)OC1CCCCC1`: the result was inactive.

Regarding `Cc1cc(C)cc(OCC(=O)N/N=C/c2ccc([N+](=O)[O-])o2)c1`, the call was inactive.

`CCCCCCCC(=O)N/N=C/c1ccc([N+](=O)[O-])o1`: the result was inactive.

For `O=C(CCSc1nnc(-c2ccccc2)o1)N1CCOCC1`, the outcome was inactive.

In the case of `Cc1cc(C)n2nc(N)c(N=Nc3ccccc3)c2n1`, the molecule was called inactive.

Regarding `CCC(C)n1nnc2c(=O)oc3ccccc3c21` (stereo not given), the result was inactive.

For the molecule `CCOc1ccc(NC(=O)COC(=O)C2(C)CC2(Cl)Cl)c([N+](=O)[O-])c1` (stereo not given), the call was inactive.

As to `N#Cc1cc(N)ccc1-n1cccc1`, the outcome was inactive.

Consider `N/C(=N\OC(=O)CC1CCCCC1)c1ccncc1`, for which the call was inactive.

As for `CC(C)CN1C(=O)CC(Sc2ccccc2C(=O)O)C1=O` (stereo not given), the molecule was called inactive.

Consider `O=C1CC(N2CCC(c3nc4ccccc4o3)CC2)C(=O)N1` (stereo not given), for which the outcome was inactive.

For the molecule `COc1ccccc1NC(=O)CCN1CCN(c2ccc(Cl)cc2)CC1`, the outcome was inactive.

With `CC(C)n1c(=S)[nH]c2ccccc2c1=O`, the result was inactive.

With `Cc1ccc(C(=O)N/N=C\c2ccc[nH]2)cn1`, the outcome was inactive.

Turning to `Cc1ccc(C(=O)N/N=C/C=C/c2ccccc2)cc1`, the result was inactive.

Consider `O=C(N/N=C/c1ccc([N+](=O)[O-])s1)c1ccccc1`, for which the result was inactive.

Consider `Cn1cccc1/C=N/NC(=O)c1ccncc1`, for which the molecule was called inactive.

`Cc1ccc(C(=O)N/N=C\c2ccc(-c3ccc(Cl)cc3)o2)cn1`: the result was inactive.

For `O=C(N/N=C/c1ccc(Br)s1)c1cccnc1`, the molecule was called inactive.

As for `COc1cccc(-c2nc(C=O)cs2)c1`, the result was inactive.
